Activation data for 30 molecules are collected here from PubChem BioAssay AID687014 (The Scripps Research Institute Molecular Screening Center, 2013).

SMILES strings stand for the structures. About 6,800 (1.8%) of roughly 370,000 compounds were called active.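 How the source made its calls: active means activation above a cutoff set at the mean of all screened compounds plus 3 SD (cut at about 10% in these data); inactive means the rest.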 The entries come from a sample that favours actives as a whole.

The test system of the assay is Nuclear hormone receptor DAF-12 (Heterodera glycines), GAL4 fusion. As to the kind of experiment: H. glycines DAF-12 receptor agonists, primary screen, cell-based, luminescence, HEK293, GAL4 fusion, UAS-luciferase (AID 687014).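 Further: 0% = DMSO wells and 100% = sodium butyrate wells.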 Particulars: HEK293 GAL4-hgDAF12 UAS-luciferase reporter, agonist luminescence; at 6.8 µM; hits give high values.
For `COc1ccc2c(c1)NP(=S)(c1ccccc1)N2` (stereo not given), the activation is 23.2% (active).

Take `Clc1ccc([C@@H]2CC3CCC2N3)cn1` (stereo not given in full): the activation is 1.87% (inactive).

Turning to `Cc1cc(C)c2c(c1)NP(=S)(c1ccccc1)N2` (stereo not given), the activation is 13.1% (active).

Turning to `O=C(N/N=C/c1c(O)n(C2CC2)c(=S)[nH]c1=O)c1ccccc1`, the activation is 11.8% (active).

Take `NC(=O)Nc1cccc(C(F)(F)F)c1`: the activation is 1.53% (inactive).

In the case of `O=S(=O)(c1ccccc1)N1CCC2CCNC2C1` (stereo not given), the activation is 1.08% (inactive).

As to `CN1CCN(C(=O)COc2ccc(C(C)(C)C)cc2Br)CC1`, the activation is 1.63% (inactive).

In the case of `COc1cc(OC)cc(C(=O)NCCN2CCC3(CC2)C(=O)NCN3c2ccccc2)c1`, the activation is -1.03% (inactive).

Take `COP(=O)(Sc1ccccc1)C(Cc1ccccc1)NC(=O)OCc1ccccc1` (stereo not given): the activation was 1.8% (inactive).

With `Cc1ccccc1CCC[C@@H](CC1CCCCC1)CN(C)C(=O)Oc1ccccc1`, the activation is 0.88% (inactive).

Regarding `CN(C)CC1CCCCC1=O` (stereo not given), the activation was 1.62% (inactive).

`O=c1[nH]c(=O)n(CCc2ccccc2)c(O)c1/C=N/N1CCOCC1`: the activation was 0.56% (inactive).

Take `CCC(C)NC1(c2ccccc2)CCCCC1` (stereo not given): the activation was 1.32% (inactive).

With `Brc1ccc2c(c1)CNCc1cnnn1-2`, the activation is 0.9% (inactive).

Regarding `O=C(N/N=C/c1c(O)n(Cc2ccccc2)c(=O)[nH]c1=O)c1ccccc1`, the activation is 16% (active).

Consider `O=C(N/N=C/c1c(O)n(C2CC2)c(=S)[nH]c1=O)c1ccccc1Cl`, for which the activation was 2.67% (inactive).

Take `CS(=O)(=O)N1CCC2CCNC2C1` (stereo not given): the activation was -2.06% (inactive).

Take `O=c1[nH]c(=O)n(Cc2ccccc2)c(O)c1/C=N/Nc1c(F)c(F)c(F)c(F)c1F`: the activation was -0.57% (inactive).

As to `c1ccc2sc(C3CCCNC3)nc2c1` (stereo not given), the activation is 11.6% (active).

As to `CO[C@H]([C@H](C)/C=C/N(C)C=O)[C@@H](C)C(=O)CC[C@H](C)[C@H](O)[C@H](C)[C@H]1OC(=O)/C=C/C(C)=C/[C@H](O)[C@H](OC)C[C@@H]2C=CC[C@@H](C[C@H](OC)[C@@]3(CO3)[C@@H](OC)C[C@@H](OC)[C@@H]1C)O2`, the activation was -9.43% (inactive).

Turning to `CC[N+](CC)(CC)CCCCCCCCCC[N+](CC)(CC)CC`, the activation was 0.44% (inactive).

Turning to `CCCC[N+]1(C)C2CC(OC(=O)C(CO)c3ccccc3)CC1C1OC12` (stereo not given), the activation was -2.54% (inactive).

For `O=C(Nc1cccc(OC(=O)N2CCCCC2)c1)N1CCOCC1`, the activation is -0.57% (inactive).

On to `O=c1[nH]c(=S)n(C2CC2)c(O)c1/C=N/N1CCOCC1`, for which the activation was -1.58% (inactive).

Turning to `c1ccc2sc(N3CCNCC3)nc2c1`, the activation was 5.89% (inactive).

`Cc1cc(N2CCNC[C@@H]2C)ccc1N1CC[C@H](O)C1`: the activation is 0.8% (inactive).

In the case of `CCN(CC)C(=O)[C@@H]1C=C2c3cccc4[nH]c(Br)c(c34)C[C@H]2N(C)C1`, the activation is -1.1% (inactive).

`CC(C)(C)c1ccc(OC(=O)N2CCCCC2)cc1`: the activation was 14.4% (active).

On to `COc1cc(C(c2c(O)c3ccccc3oc2=O)c2c(C)n(C)n(-c3ccccc3)c2=O)ccc1O` (stereo not given), for which the activation was 2.01% (inactive).

As to `COc1ccc2c(c1)[C@@]13CCCCC1[C@@H](C2)NCC3` (stereo not given in full), the activation is 4.73% (inactive).
